In PubChem BioAssay AID1347383 (Zoeller Lab, School of Medicine, Boston University, 2020):
Activity calls are given as the source filed them.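 Rule for the calls: active = cell survival after UV exposure 2 SD above solvent-only control wells at 10 µM, confirmed on one or two repeats; inactive = the rest.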

Test: cell survival after pyrene fatty acid photosensitization – ZR-82 cells, Analyticon library, screen 2, phospholipid biosynthesis inhibitor project, primary screen (AID 1347383);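 note: survival reflects blocked phospholipid synthesis cutting uptake of the phototoxic fatty acid; compound and fatty acid exposure 3 h then viability read next day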
Conditions: ZR-82 CHO cells, pyrene-fatty acid UV killing, CellTiter Blue, at 10 µM; peroxisome-deficient CHO-K1 variant, with DGAT-1, DGAT-2 and ACAT inhibitors unless noted

| SMILES | outcome |
| --- | --- |
| C[C@]12CC[C@@H](O[C@@H]3O[C@H](CO)[C@@H](O)[C@H](O)[C@H]3O)C[C@@]1(O)CCC1C2CC[C@]2(C)[C@@H](C3=CC(=O)OC3)CC[C@]12O (some centres not stated) | inactive |
| OCC(O)Cc1ccc2c(c1)OCO2 (configuration not stated) | inactive [setting not given] |
| C=CC(C)(C)c1cc2c(O)c3c(c(C(C)(C)C=C)c2oc1=O)OC(C)(C)C=C3 | inactive |
| O=C1N[C@@H](Cc2ccccc2)CN2CCCC[C@@H]12 | inactive |
| CCC1C2CC3C4N(C)c5ccccc5C45CC(C2C5O)N3C1O (configuration not stated) | inactive [setting not given] |
| C/C=C(\C)[C@H](O)[C@H](C)/C=C(C)/C=C/C/C(C)=C/Cc1[nH]c(OC)c(OC)c(=O)c1C | inactive |
| C=CCc1cc(OC)c2c(c1)OCO2 | inactive [setting not given] |
| CO[C@H]1C[C@H](O[C@H]2CC[C@]3(CO)[C@H]4CC[C@]5(C)[C@@H](C6=CC(=O)OC6)CC[C@]5(O)[C@@H]4CC[C@]3(O)C2)O[C@H](C)[C@H]1O | inactive |
| COc1ccc2c3c([nH]c2c1)C(C)=NCC3 | inactive [setting not given] |
| CC[C@H]1CN2CC[C@H]1C[C@H]2[C@H](O)c1ccnc2ccc(OC)cc12 | inactive |
| CC(C)C(=O)O[C@H]1[C@@H]2[C@H](C)C(=O)O[C@@H]2C[C@@H](C)[C@@H]2C=CC(=O)[C@]21C | inactive |
| C[C@]12CC[C@H](O[C@@H]3O[C@H](CO)[C@@H](O)[C@H](O)[C@H]3O)CC1CC[C@@H]1C2CC[C@]2(C)[C@@H](C3=CC(=O)OC3)CC[C@]12O (some centres not stated) | inactive |
| COc1ccc([C@@]23CC[C@H](O)C[C@@H]2N(C)CC3)cc1OC | inactive |
| COc1cc(C2c3cc4c(cc3C(O)C3COC(=O)C23)OCO4)cc(OC)c1O (configuration not stated) | inactive |
| CN1C(=O)c2ccccc2NC(=O)[C@]12O[C@@H]2c1ccccc1 | inactive |
| C[C@@]1(CO)[C@H](O)CC[C@@]2(C)[C@H]1CC[C@H]1C[C@@H]3C[C@@]12CC[C@]3(O)CO | inactive [setting not given] |
| COc1ccc([C@@]23CC[C@@H](O)C[C@@H]2N(C)CC3)cc1OC | inactive |
| COC1CC(O[C@H]2CC[C@]3(C)C4CC[C@]5(C)[C@@H](C6=CC(=O)OC6)CC[C@]5(O)[C@@H]4CC[C@]3(O)C2)OC(C)C1O (some centres not stated) | inactive |
| C[C@]12CC[C@H](O)CC1=CC[C@@H]1C2CC[C@]2(C)[C@@H](C3=CC(=O)OC3)CC[C@]12O (some centres not stated) | inactive |
| C[C@H]1O[C@@H](O[C@H]2CC[C@]3(C=O)C4CC[C@]5(C)[C@@H](C6=CC(=O)OC6)CC[C@]5(O)[C@@H]4CC[C@]3(O)C2)C[C@@H](O)[C@@H]1O (some centres not stated) | inactive |
| C/C=C1/CN2C3CC1C(CO)C2Cc1c3[nH]c2ccccc12 (configuration not stated) | inactive |
| CCC1CC2CN3CCc4c([nH]c5ccccc45)C(C(=O)OC)(C2)C13 (configuration not stated) | inactive |
| CC1CC(C)C(=O)C(C(O)CC2CC(=O)NC(=O)C2)C1 (configuration not stated) | inactive |
| CN1Cc2c(ccc3c2OCO3)[C@@H]2[C@H]1c1cc3c(cc1C[C@@H]2O)OCO3 | inactive |
| CC(C)=CCOc1c2occc2cc2ccc(=O)oc12 | inactive [setting not given] |
| CC(=O)O[C@H]1C(=O)[C@]2(C)C(O)C[C@H]3OC[C@@]3(OC(C)=O)[C@H]2[C@H](OC(=O)c2ccccc2)[C@]2(O)C[C@H](O)C(C)=C1C2(C)C (some centres not stated) | inactive |
| C=C(C)[C@H]1CCC(C)=C[C@@H]1c1c(O)cc(CCCCC)c(C(=O)O)c1O | inactive |
